Results as given in PubChem BioAssay (Tox21).
Records with an inconclusive call do not appear. The source made the active and inactive calls. Unless noted, calls follow the shape of the dose curve; as a rule, active = well fitted curve in the direction sought with a large enough effect in the repeat runs; inconclusive = weak or mixed curves; inactive = no such curve, though single readings can be large; an effect the other way counts as inactive or inconclusive.

Columns and labels:
[1] = qHTS assay to identify small molecule antagonists of the estrogen receptor alpha (ER-alpha) signaling pathway using the BG1 cell line in the presence of 0.1 nM 17-beta-estradiol - cell viability counter screen (AID 1259241); also: nearly all actives have a fitted effect of over 40% in size; also: potency is read from the fitted curve at half-maximal effect
Outline: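 The cell line endogenously expresses full-length ER-alpha and carries four EREs driving luciferase. Cells are cultured 5 days hormone-free, treated 22 hr with compounds and 0.1 nM estradiol, then viability is read by fluorescence.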

[2] = biological target: Estrogen receptor (Homo sapiens) (UniProt P03372); test: qHTS assay to identify small molecule antagonists of the estrogen receptor alpha (ER-alpha) signaling pathway using the BG1 cell line in the presence of 0.1 nM 17-beta-estradiol (AID 1259244); also: nearly all actives have a fitted effect of over 50% in size
Estrogen receptor (Homo sapiens), sequence (P03372 whole entry, looked up): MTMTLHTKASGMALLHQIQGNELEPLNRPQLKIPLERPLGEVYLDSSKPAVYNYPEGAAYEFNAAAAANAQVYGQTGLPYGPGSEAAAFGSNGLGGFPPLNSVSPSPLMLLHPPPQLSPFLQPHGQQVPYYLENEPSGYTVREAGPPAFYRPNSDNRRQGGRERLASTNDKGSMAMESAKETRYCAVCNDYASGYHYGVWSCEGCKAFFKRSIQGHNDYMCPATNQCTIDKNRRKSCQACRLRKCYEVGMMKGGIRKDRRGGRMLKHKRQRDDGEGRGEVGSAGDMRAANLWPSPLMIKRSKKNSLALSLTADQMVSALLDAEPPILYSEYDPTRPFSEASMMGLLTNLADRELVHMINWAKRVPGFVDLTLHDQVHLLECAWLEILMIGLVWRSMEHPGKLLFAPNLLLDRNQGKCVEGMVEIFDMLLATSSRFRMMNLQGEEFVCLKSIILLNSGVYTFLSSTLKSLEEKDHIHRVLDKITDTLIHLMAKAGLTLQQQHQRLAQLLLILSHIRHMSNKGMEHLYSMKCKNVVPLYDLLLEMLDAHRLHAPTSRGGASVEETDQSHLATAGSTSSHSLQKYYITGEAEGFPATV
Outline: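 VM7Luc4E2 cells (endogenous full-length ER-alpha, 4×ERE-luciferase), kept 5 days in phenol red-free, charcoal-stripped FBS medium; 4,000 cells/well. Compounds added with 0.1 nM (final) 17beta-estradiol, 22 hr at 37C; luminescence read with ONE-Glo after 30 min.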

[3] = qHTS assay to identify small molecule HDAC inhibitors (AID 1259364); also: nearly all actives have a fitted effect of over 45% in size; also: potency is read from the fitted curve at half-maximal effect
Outline: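 Wild-type HCT-116 cells, plated overnight at 37 C, exposed to compounds 2 hr at 37 C; luminogenic HDAC-Glo substrate then added 30 min at room temperature. Luminescence reports relative endogenous class I/II HDAC activity.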

[4] = qHTS assay to identify small molecule HDAC inhibitors - cell viability counter screen (AID 1259365); also: nearly all actives have a fitted effect of over 50% in size; also: potency is read from the fitted curve at half-maximal effect
Outline: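 Viability readout: CellTiter-Glo luminescence. Wild-type HCT-116 cells, 2hr compound treatment following overnight attachment at 37 C.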

[5] = qHTS assay to identify small molecule agonists of the sonic hedgehog signaling (Shh) pathway - cell viability counter screen (AID 1259366); also: nearly all actives have a fitted effect of over 50% in size; also: potency is read from the fitted curve at half-maximal effect
Outline: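 Viability measured fluorometrically (CellTiter-Fluor, 1hr, 37C) in 3T3 Gli1-Luc reporter cells after 23hr compound exposure within a 24hr incubation at 37C/5% CO2.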

[6] = qHTS assay to identify small molecule antagonists of the sonic hedgehog signaling (Shh) pathway (AID 1259369; calls by dose curve; also: nearly all actives have a fitted effect of over 45% in size; also: potency is read from the fitted curve at half-maximal effect)
Outline: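 NIH/3T3-derived Gli1-Luc reporter cells plated 4 h, dosed with compound, then stimulated with conditioned medium for 24 h at 37 C. Firefly luciferase luminescence read after 30 min with detection reagent at room temperature.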

[7] = biological target: Estrogen receptor beta (Homo sapiens) (UniProt Q92731); test: qHTS assay to identify small molecule agonists of the estrogen receptor beta (ER-beta) signaling pathway (AID 1259377; active = well fitted activation curve with a large enough effect in the signal ratio in the repeat runs, not every such curve was filed as active; the % refers to the signal ratio)
Estrogen receptor beta (Homo sapiens), sequence (Q92731 whole entry, looked up): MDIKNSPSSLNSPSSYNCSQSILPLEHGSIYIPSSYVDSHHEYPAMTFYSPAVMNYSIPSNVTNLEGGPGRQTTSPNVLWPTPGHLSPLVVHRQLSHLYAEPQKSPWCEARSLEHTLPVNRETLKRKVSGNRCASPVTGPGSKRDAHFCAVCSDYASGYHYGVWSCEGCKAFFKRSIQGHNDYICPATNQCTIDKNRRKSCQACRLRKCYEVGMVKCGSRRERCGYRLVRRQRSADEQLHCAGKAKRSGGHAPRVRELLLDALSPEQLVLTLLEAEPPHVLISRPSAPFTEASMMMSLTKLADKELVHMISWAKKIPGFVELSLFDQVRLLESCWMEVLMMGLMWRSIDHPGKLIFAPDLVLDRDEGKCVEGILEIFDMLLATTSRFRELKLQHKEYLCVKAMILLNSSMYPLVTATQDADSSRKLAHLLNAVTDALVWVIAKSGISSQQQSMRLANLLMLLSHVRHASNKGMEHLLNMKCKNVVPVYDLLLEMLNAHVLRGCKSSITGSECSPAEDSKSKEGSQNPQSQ
Outline: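 A UAS-controlled beta-lactamase reporter in ER-beta-UAS-bla HEK293T cells reports receptor activation. Compounds act for 16 hr at 37C in 2% charcoal-stripped serum, and a FRET substrate is read by fluorescence after 2 hours.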

[8] = biological target: Estrogen receptor beta (Homo sapiens) (UniProt Q92731); test: qHTS assay to identify small molecule antagonists of the estrogen receptor beta (ER-beta) signaling pathway (AID 1259378; active = well fitted inhibition curve with a large enough effect in the signal ratio in the repeat runs, not every such curve was filed as active; the % refers to the signal ratio; also: potency is read from the fitted curve at half-maximal effect)
Outline: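 Antagonist mode: compounds added to beta-lactamase reporter HEK293T ER-beta-UAS cells stimulated with E2 (1nM final), 16 hr at 37C. LiveBLAzer B/G FRET substrate, 2 hours room temperature, fluorescence read-out.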

[9] = qHTS assay to identify small molecule antagonists of the estrogen receptor beta (ER-beta) signaling pathway - cell viability counter screen (AID 1259382);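 also: HEK293T cells carrying ER-beta-UAS-bla reporter stimulated with estradiol; series mostly up to about 92 µM; nearly all actives have a fitted effect of over 55% in size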
Outline: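 ER-beta-UAS-bla HEK293T cells in 2% charcoal-stripped FBS medium, treated with compound plus 1 nM 17-beta-estradiol for 16 h at 37C. Viability read by CellTiter-Glo luminescence after 30 min at room temperature in the same wells.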

[10] = biological target: Estrogen receptor (Homo sapiens) (UniProt P03372); test: qHTS assay to identify small molecule agonists of the estrogen receptor alpha (ER-alpha) signaling pathway in the presence of an antagonist (AID 1259383; calls by dose curve; also: top concentration of the series differs between compounds; nearly all actives have a fitted effect of over 15% in size)
Outline: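 VM7Luc4E2 cells express endogenous full-length ER-alpha with an ERE-luciferase reporter and were hormone-deprived for 5 days. Compounds at 15 concentrations were added with 10.0nM ICI-182,780 for 22hr at 37C. Luminescence was read with ONE-Glo.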

[11] = qHTS assay to identify small molecule agonists or antagonists of the thyroid stimulating hormone receptor (TSHR) signaling pathway - wild type cell line counter screen (AID 1259384; calls by dose curve)
Outline: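 Counter screen in untransfected Hek293: compounds (15-point titration, triplicate) plus phosphodiesterase inhibitor Ro20-1724 added after 18 h plating; 30 min RT. Intracellular cAMP via competitive d2/cryptate immunoassay, 1 h incubation.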

[12] = qHTS assay to identify small molecule antagonists of the androgen receptor (AR) signaling pathway using the MDA cell line in the presence of 0.5 nM R1881 - cell viability counter screen (AID 1259242); also: nearly all actives have a fitted effect of over 45% in size; also: potency is read from the fitted curve at half-maximal effect
Outline: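 MDA-kb2 cells (MMTV-luciferase, AR/GR responsive) were treated with compounds plus 0.5 nM R1881 (final) for 16 hr at 37C, 0% CO2. Viability was then read in the same wells as live-cell protease fluorescence (CellTiter-Fluor, 30 min).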

[13] = qHTS assay to identify small molecule antagonists of the sonic hedgehog signaling (Shh) pathway - cell viability counter screen (AID 1259367); also: nearly all actives have a fitted effect of over 55% in size; also: potency is read from the fitted curve at half-maximal effect
Outline: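 Using CellTiter-Fluor, viability of Gli1-Luc reporter 3T3 cells is read by fluorescence in the wells used for the Shh luciferase assay. Treatment lasts 23 hr with conditioned medium, then reagent 1 hr at 37C.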

[14] = qHTS assay to identify small molecule agonists of the sonic hedgehog signaling (Shh) pathway (AID 1259368; calls by dose curve;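 also: NIH/3T3-derived 3T3Gli1-Luc cells carrying a stable Gli1-driven firefly luciferase reporter; series mostly up to about 92 µM; nearly all actives have a fitted effect of over 15% in size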)
Outline: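 NIH/3T3-derived 3T3Gli1-Luc cells with stably integrated Gli1-driven firefly luciferase, 2,000 cells/well, compounds added after 4 hr. Incubated 24 hr at 37C, 5% CO2; luminescence read after 30 min with luciferase reagent at room temperature.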

[15] = qHTS assay to identify small molecule agonists of the androgen receptor (AR) signaling pathway in the presence of an antagonist - cell viability counter screen (AID 1259379); also: nearly all actives have a fitted effect of over 25% in size; also: potency is read from the fitted curve at half-maximal effect
Outline: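 MDA-kb2 cells (MMTV-luciferase, AR/GR), 3,000/well, 5 h attachment, then 3.0 µM nilutamide (final) and compounds at 15 concentrations. Viability by CellTiter-Fluor fluorescence after 16 h at 37 °C, 0% CO2, in the reporter wells.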

[16] = qHTS assay to identify small molecule agonists of the estrogen receptor beta (ER-beta) signaling pathway - cell viability counter screen (AID 1259380); also: nearly all actives have a fitted effect of over 30% in size; also: potency is read from the fitted curve at half-maximal effect
Outline: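 ER-beta-UAS-bla HEK293T cells in medium with 2% charcoal-stripped FBS, pre-incubated 6 hr, then treated 16 hr at 37C. Cytotoxicity read in the same wells by CellTiter-Glo luminescence after 30 min at room temperature.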

[17] = biological target: Thyrotropin receptor (Homo sapiens) (UniProt P16473); test: qHTS assay to identify small molecule antagonists of the thyroid stimulating hormone receptor (TSHR) signaling pathway (AID 1259385; calls by dose curve; also: nearly all actives have a fitted effect of over 20% in size)
Thyrotropin receptor (Homo sapiens), sequence (P16473 whole entry, looked up): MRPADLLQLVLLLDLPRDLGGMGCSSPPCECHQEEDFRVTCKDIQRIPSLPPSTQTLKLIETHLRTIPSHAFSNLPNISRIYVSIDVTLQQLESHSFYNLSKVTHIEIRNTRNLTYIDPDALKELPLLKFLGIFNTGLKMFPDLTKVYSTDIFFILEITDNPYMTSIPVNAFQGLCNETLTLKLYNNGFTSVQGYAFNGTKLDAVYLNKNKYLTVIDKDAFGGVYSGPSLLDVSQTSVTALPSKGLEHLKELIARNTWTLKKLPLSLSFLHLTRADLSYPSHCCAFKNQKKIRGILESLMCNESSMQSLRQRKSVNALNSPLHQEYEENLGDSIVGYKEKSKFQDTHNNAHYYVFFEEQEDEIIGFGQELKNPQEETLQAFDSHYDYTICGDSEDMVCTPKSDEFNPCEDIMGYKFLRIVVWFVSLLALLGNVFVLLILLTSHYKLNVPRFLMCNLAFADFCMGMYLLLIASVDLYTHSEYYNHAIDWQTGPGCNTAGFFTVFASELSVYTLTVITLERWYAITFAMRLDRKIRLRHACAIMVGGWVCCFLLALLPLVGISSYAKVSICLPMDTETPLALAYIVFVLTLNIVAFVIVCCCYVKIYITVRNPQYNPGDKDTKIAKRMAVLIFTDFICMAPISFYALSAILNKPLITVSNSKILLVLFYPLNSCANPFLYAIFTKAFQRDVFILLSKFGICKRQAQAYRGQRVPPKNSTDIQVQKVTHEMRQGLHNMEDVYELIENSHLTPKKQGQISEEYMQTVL
Outline: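 Antagonist mode: compound-treated TSHR-expressing HEK293 cells were stimulated with 1.5 ng/mL TSH (final) in presence of Ro20-1724 for 30 min at RT. HTRF cAMP detection after 1 h; each compound tested at 15 concentrations, triplicate.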

[18] = qHTS assay to identify small molecule phospholipidosis (PLD) inducers (AID 1259344; active = well fitted curve in the direction sought with a large enough effect; an effect the other way counts as inactive or inconclusive)
Outline: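 Fluorescent phospholipid staining (LipidTOX Red) measured by automated microscopy in fixed HepG2 cells after 24 h treatment; nuclei counterstained with Hoechst 33342; amiodarone as reference inducer.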

Measured: Potency

O=[N+]([O-])C1(Br)COCOC1
active: [5] 43.3 µM | [6] 43.3 µM
inactive: [1] | [2] | [3] | [4] | [7] | [8] | [9] | [10] | [11]

CCC(=O)OCc1ccc(OC)cc1
inactive: [1] | [12] | [3] | [4] | [5] | [13] | [14] | [7] | [8] | [15] | [16] | [9] | [11] | [17]

CCCCCc1ccco1
active: [8] 25.1 µM
inactive: [1] | [12] | [3] | [4] | [5] | [13] | [14] | [7] | [15] | [9] | [11] | [17]

Cc1c(C2(c3cc(Br)c(O)c(Br)c3C)OS(=O)(=O)c3ccccc32)cc(Br)c(O)c1Br
inactive: [14] | [8]
active: [1] 13.3 µM | [12] 10.5 µM | [3] 4.2 µM | [4] 4.2 µM | [5] 9.4 µM | [13] 10.5 µM | [15] 14.9 µM | [16] 23.6 µM

CCCCCC
inactive: [1] | [12] | [3] | [5] | [13] | [6] | [15] | [9] | [11] | [17]

COc1ccc(N)c([N+](=O)[O-])c1
inactive: [1] | [12] | [5] | [14] | [6] | [7] | [8] | [16] | [9] | [11] | [17]

CC(=O)C(C)=O
inactive: [1] | [12] | [3] | [4] | [5] | [13] | [14] | [6] | [15] | [9] | [11] | [17]

C[C@@H]1[C@H](O)[C@@H](C)/C=C/C=C\C=C\C=C\C=C\C=C\C=C\[C@H](O[C@@H]2O[C@H](C)[C@@H](O)[C@H](N)[C@@H]2O)C[C@@H]2O[C@](O)(C[C@@H](O)C[C@@H](O)[C@H](O)CC[C@@H](O)C[C@@H](O)CC(=O)O[C@H]1C)C[C@H](O)[C@H]2C(=O)O (stereo in doubt)
active: [15] 61.1 µM | [16] 61.1 µM
inactive: [1] | [2] | [18] | [3] | [4] | [14] | [10] | [11]

Cc1ccc2c(c1)CCCN2
inactive: [1] | [12] | [3] | [4] | [5] | [13] | [6] | [15] | [9] | [10] | [11] | [17]

CCCCCCC(O)CCCCCCCCCCC(=O)OC (stereo unspecified)
inactive: [1] | [12] | [3] | [4] | [5] | [13] | [14] | [7] | [8] | [11] | [17]

COc1cc(NCc2ccc3nc(N)nc(N)c3c2C)cc(OC)c1OC
inactive: [12] | [2] | [18] | [3] | [4] | [14] | [15] | [11] | [17]
active: [5] 15 µM | [13] 15 µM | [16] 0.237 µM
